Test results from PubChem BioAssay (NCATS).
Results filed as inconclusive are left out. A number with no mark means an inactive call. Calls follow the shape of the dose curve; as a rule, active = well fitted cell-killing curve with a large enough effect; inconclusive = small, poorly fitted or top-dose-only effect; inactive = flat fitted curve, though single readings scatter.

assay: Cell Viability - LYMP2-002 (AID 977); conditions: LYMP2-002 lymphoblastoid cell viability, qHTS; series mostly up to 92.2 µM; activity change, negative = cytotoxic: at the top concentration;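 also: compound exposure lasted 24 h at 37 °C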
Source text: NIH Chemical Genomics Center [NCGC]
NIH Molecular Libraries Screening Centers Network [MLSCN]
National Institutes of Environmental Health Sciences [NIEHS]
National Toxicology Program [NTP]
We have developed a 1536-well cell-based assay for quantitative high throughput screening (qHTS) against a number of cell lines to determine in vitro cytotoxicity of small molecules. This particular assay uses a human lymphoblastoid cell line (LYMP2-002) purchased from Coriell Institute for Medical Research.
NCGC Assay Protocol Summary:
The CellTiter-Glo luminescent cell viability assay (Promega) is a homogeneous method to measure the number of viable cells in culture. The end point readout of this assay is based on quantitation of intracellular ATP, an indicator of metabolic activity, using the luciferase reaction. Luciferase catalyzes the oxidation of beetle Luciferin to oxyluciferin and light in the presence of ATP. The luminescent signal is proportional to amount of ATP present.
Using the CellTiter-Glo luminescent cell viability assay, the amount of cellular ATP was measured in the lymphoblastoid cell line with complete culture medium following compound treatment for 24 hours. The assay was performed in opaque white Kalypsys 1536-well plates. In the screen, tetraoctylammonium bromide was used as positive control. Library compounds were measured for their ability to cause acute toxicity in the cell line, as reflected by a decrease in intracellular ATP levels, in a concentration-dependent manner. […] AC50 values were determined from concentration-response data modeled with the standard Hill equation.
qHTS protocol for CellTiter Glo lymphoblastoid cellular assay
[Step] [Parameter] [Value] [Description]
1. Reagent; 5 uL; 2500 lymphoblastoid cells/well
2. Time; 5 hr; 37 C incubation
4. Controls; 23 nL; Tetraoctylammonium bromide 6.4pM to 92 uM
5. Time; 24 hr; 37 C incubation
6. Reagent; 5 uL; CellTiter Glo reagent
7. Time; 30 min; Room Temperature
8. Detection; Luminescence; Viewlux plate reader
Keywords: cell viability, cytotoxicity, lymphoblastoid cell line, luminescence, NTPHTS, NTPHTS_NCGC, NIEHS, DSSTox, MLSMR, MLSCN, NIH Roadmap, qHTS, NCGC

**Q.** For `C=CCCCCCC`, which “activity change, negative = cytotoxic” value is on record?
**A.** -0.909%

**Q.** For `O=[N+]([O-])c1cc(C(F)(F)F)ccc1Cl`, which “activity change, negative = cytotoxic” value is on record?
**A.** 5.39%

**Q.** With `Cc1ccc(CO)cc1` as the molecule, how does the “activity change, negative = cytotoxic” value read?
**A.** -1.64%

**Q.** For `CC(=O)Nc1ccc(C)cc1`, which “activity change, negative = cytotoxic” value is on record?
**A.** 8.69%

**Q.** For `CC(C)(c1cc(Br)c(OCC(Br)CBr)c(Br)c1)c1cc(Br)c(OCC(Br)CBr)c(Br)c1` (stereo not given), which “activity change, negative = cytotoxic” value is on record?
**A.** -26.4%

**Q.** Which “activity change, negative = cytotoxic” value does the source give for `C[C@@H]1CC2(OC3C[C@@]4(C)C5=CC[C@H]6C(C)(C)C(O[C@@H]7OC[C@@H](O)[C@H](O)[C@H]7O)CC[C@@]67C[C@@]57CC[C@]4(C)C31)OC(O)C1(C)OC21` (stereo not given in full) here?
**A.** -4.64%

**Q.** With `COc1ccc(N)c(C)c1` as the molecule, how does the “activity change, negative = cytotoxic” value read?
**A.** -11.3%

**Q.** With `[O-]/[N+](=N\O)c1ccccc1` as the molecule, how does the “activity change, negative = cytotoxic” value read?
**A.** -21.4%

**Q.** With `CCCCCCCCN` as the molecule, how does the “activity change, negative = cytotoxic” value read?
**A.** -15.1%

**Q.** With `Cc1cccc2ccccc12` as the molecule, how does the “activity change, negative = cytotoxic” value read?
**A.** 10%

**Q.** With `Clc1ccc(Cl)c(Cl)c1Cl` as the molecule, how does the “activity change, negative = cytotoxic” value read?
**A.** -8.5%

**Q.** Which “activity change, negative = cytotoxic” value does the source give for `COC(=O)c1ccccc1` here?
**A.** 5.46%

**Q.** With `CCCCC(=O)N(C)C` as the molecule, how does the “activity change, negative = cytotoxic” value read?
**A.** 3.27%

**Q.** With `Cc1cc(C)cc(N)c1` as the molecule, how does the “activity change, negative = cytotoxic” value read?
**A.** -1.23%

**Q.** Which “activity change, negative = cytotoxic” value does the source give for `Cc1ccc(Cl)cc1N` here?
**A.** 12.2%

**Q.** Which “activity change, negative = cytotoxic” value does the source give for `Cc1cc(C2(c3cc(C)c(O)cc3C)OS(=O)(=O)c3ccccc32)c(C)cc1O` here?
**A.** -8.91%

**Q.** With `Nc1cc([N+](=O)[O-])ccc1C(=O)O` as the molecule, how does the “activity change, negative = cytotoxic” value read?
**A.** 5.15%

**Q.** With `Nc1cccc([N+](=O)[O-])c1` as the molecule, how does the “activity change, negative = cytotoxic” value read?
**A.** 12.6%

**Q.** For `O=C(O)c1ccccc1[N+](=O)[O-]`, which “activity change, negative = cytotoxic” value is on record?
**A.** -1.26%

**Q.** Which “activity change, negative = cytotoxic” value does the source give for `O=C(O)c1cccc(Cl)c1Cl` here?
**A.** -2.37%

**Q.** For `CC(=O)c1ccccn1`, which “activity change, negative = cytotoxic” value is on record?
**A.** -1.83%

**Q.** With `CC(C)=CCC/C(C)=C/C=O` as the molecule, how does the “activity change, negative = cytotoxic” value read?
**A.** -3.4%

**Q.** With `CCCCC(C=O)CC` (stereo not given) as the molecule, how does the “activity change, negative = cytotoxic” value read?
**A.** -6.93%

**Q.** With `CCOC(C)(C)C` as the molecule, how does the “activity change, negative = cytotoxic” value read?
**A.** 8.76%

**Q.** Which “activity change, negative = cytotoxic” value does the source give for `COc1ccc(N=[N+]([O-])c2ccc(OC)cc2)cc1` here?
**A.** -13.2%

**Q.** Which “activity change, negative = cytotoxic” value does the source give for `CCCCCCCN` here?
**A.** 10.8%

**Q.** Which “activity change, negative = cytotoxic” value does the source give for `CC(=O)CC(C)C` here?
**A.** 3.87%

**Q.** Which “activity change, negative = cytotoxic” value does the source give for `Cc1ccc(C)cc1` here?
**A.** -6.57%

**Q.** For `COC(=O)CS`, which “activity change, negative = cytotoxic” value is on record?
**A.** -3.1%

**Q.** For `CCOc1ccc(NC(C)=O)cc1N`, which “activity change, negative = cytotoxic” value is on record?
**A.** 2.79%

**Q.** With `C=CC(=O)OCCCC` as the molecule, how does the “activity change, negative = cytotoxic” value read?
**A.** -14%

**Q.** With `CC(=O)c1cc(C)oc1C` as the molecule, how does the “activity change, negative = cytotoxic” value read?
**A.** -3.2%

**Q.** For `Clc1ccccn1`, which “activity change, negative = cytotoxic” value is on record?
**A.** -27.4%

**Q.** Which “activity change, negative = cytotoxic” value does the source give for `CC(C)CO` here?
**A.** -11.2%

**Q.** Which “activity change, negative = cytotoxic” value does the source give for `O=P(O)(OCc1ccccc1)OCc1ccccc1` here?
**A.** -17.1%

**Q.** With `COc1cccc2sc(N)nc12` as the molecule, how does the “activity change, negative = cytotoxic” value read?
**A.** -1.41%

**Q.** Which “activity change, negative = cytotoxic” value does the source give for `C1CCCC1` here?
**A.** 3.91%

**Q.** For `Cc1ccc(S(=O)(=O)NC2CCCCC2)cc1`, which “activity change, negative = cytotoxic” value is on record?
**A.** -2.71%

**Q.** Which “activity change, negative = cytotoxic” value does the source give for `Cc1cc([N+](=O)[O-])ccc1N` here?
**A.** -4.84%

**Q.** Which “activity change, negative = cytotoxic” value does the source give for `Cc1cc(C)cc([N+](=O)[O-])c1` here?
**A.** 3.7%
